Among the data in PubChem BioAssay (NCATS) are outcome values, retold here.

Calls of active or inactive are those of the source. Calls come from the whole dose curve; as a rule, active = well fitted curve in the direction sought with a large enough effect; inactive = no such curve, though single readings can be large or run the other way.

The target of the experiment is Alpha-galactosidase (Coffea arabica) (UniProt Q42656). Briefly: Counterscreen for Glucocerebrosidase Inhibitors: qHTS Assay for Coffee Bean alpha-Galactosidase at pH 5.9 (AID 998). As to conditions: coffee bean alpha-galactosidase enzyme assay; series mostly up to 76.9 µM. The source says: NIH Chemical Genomics Center [NCGC]
Alpha-galactosidase (Coffea arabica), sequence (Q42656 whole entry, looked up): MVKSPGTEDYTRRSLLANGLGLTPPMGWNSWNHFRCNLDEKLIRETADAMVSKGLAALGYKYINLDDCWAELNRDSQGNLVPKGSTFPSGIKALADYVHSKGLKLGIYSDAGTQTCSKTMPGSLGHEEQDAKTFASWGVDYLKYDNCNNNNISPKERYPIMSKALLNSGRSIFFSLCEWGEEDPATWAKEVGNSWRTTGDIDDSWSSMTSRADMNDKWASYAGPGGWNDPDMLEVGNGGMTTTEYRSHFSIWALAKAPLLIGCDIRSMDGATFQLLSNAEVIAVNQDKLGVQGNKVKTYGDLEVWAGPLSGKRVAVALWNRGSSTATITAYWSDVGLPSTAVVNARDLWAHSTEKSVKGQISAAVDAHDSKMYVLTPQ
NIH Molecular Libraries Screening Centers Network [MLSCN]
PI Name: Zheng, Wei [NIH]
Alpha-galactosidase is a homodimeric glycoprotein that hydrolyzes the terminal alpha-galactosyl moieties from glycolipids and glycoproteins. Deficiency of this enzyme results in Fabry Disease with progressive accumulation of globotriaosylceramide and other glycosphingolipids in vascular endothelial cells that causes renal failure, myocardial infarction and stroke, and premature death in patients. It has reported that the improper folding and trafficking of alpha-galactosidase resulted from the genetic mutations may account for a significant numbers of Fabry patients. […] We optimized this coffee bean alpha-galactosidase assay in 1536-well plate format as a counter-screen assay for identifying the selective small molecule inhibitors of other lysosomal enzymes.
NCGC Assay Protocol Summary:
This is a fluorogenic enzyme assay with 4-Methylumbelliferyl alpha-D-galactopyranoside as the substrate and green coffee bean […] (from Sigma-Aldrich) as the enzyme preparation. Upon the hydrolysis of this fluorogenic substrate, the resulting product, […]. 4-Methyllumbelliferone, can be excited at 365 nm and emits at 440 nm which can be detected by a standard fluorescence plate reader. Data were normalized to the controls for basal activity (without enzyme) and 100% activity (with enzyme). In the AC50 values were determined from concentration-response data modeled with the standard Hill equation.
Assay buffer: 50 mM citric acid, 0.005% Tween-20, pH 5.9. (pH 5.9 is an optimal condition for this enzyme assay.)
1536-well assay protocol for the coffee bean alpha-galactosidase:
(1) Add 2 ul/well of enzyme (2 nM final)
(2) Add 23 nL compounds in DMSO solution. The final titration was 0.7 nM to 77 uM.
(3) Add 1 ul of substrate (80 uM final)
(4) Incubate at room temperature for 20 min.
(5) Add 2 ul stop solution (1M NaOH and 1M Glycine mixture, pH 10)
(6) Detect the assay plate in a ViewLux plate reader (PerkinElmer) with Ex=365 nm and Em=440nm.
Keywords: Alpha-galactosidase, Fabry Disease, pharmacological chaperone, chaperone therapy, high throughput screening, alpha-galactosidase inhibitor, MLSMR, MLSCN, NIH Roadmap, qHTS and NCGC
`O=C(/C=C\c1ccc(O)c(O)c1)OCCc1ccccc1`: the compound was called inactive. Under `CO[C@]1(NC(=O)CSCC#N)C(=O)N2C(C(=O)O)=C(CSc3nnnn3C)CS[C@H]21` stands “inactive”; under `CN1CCN2c3ccccc3Cc3ccccc3[C@@H]2C1`, “inactive”; under `CN(C)[C@@H]1C(=O)C(C(N)=O)=C(O)[C@]2(O)C(=O)C3=C(O)c4c(O)ccc(Cl)c4[C@H](O)[C@H]3C[C@@H]12`, “inactive”.

Take `Cc1c(C)c2c(c(C)c1O)CC[C@@](C)(CN1CCN(c3cc(N4CCCC4)nc(N4CCCC4)n3)CC1)O2`: the call was inactive. Under `CN(C)C/C=C(\c1ccc(Br)cc1)c1cccnc1` stands “inactive”; under `O[C@@H]1CCCC[C@H]1N1CCC(c2ccccc2)CC1`, “inactive”; under `CCN(CC)CCC[C@H](C)Nc1c2ccc(Cl)cc2nc2ccc(OC)cc12`, “inactive”. Under `NC(=NCc1ccc(Cl)c(Cl)c1)NC(=O)c1nc(Cl)c(N)nc1N` stands “inactive”; under `COC(=O)c1c(-c2cc(OC)c(OC)c(OC)c2)c2ccnc(OCc3ncccn3)c2c(=O)n1Cc1ccnc(C)c1`, “inactive”; under `C=CCN1CC[C@@]23CCCC[C@@H]2[C@@H]1Cc1ccc(O)cc13`, “inactive”.

In the case of `CC(C)(Oc1ccc([C@@H]2CC2(Cl)Cl)cc1)C(=O)O`, the compound was classed as inactive. Under `CC[C@]1(O)C[C@H]2CN(CCc3c([nH]c4ccccc34)[C@](C(=O)OC)(c3cc4c(cc3OC)N(C)[C@@H]3[C@](O)(C(=O)OC)[C@H](OC(C)=O)[C@]5(CC)C=CCN6CC[C@]43[C@@H]65)C2)C1` stands “inactive”.

With `COC(=O)[C@H]1[C@H]2C[C@H]3c4[nH]c5ccccc5c4CCN3C[C@@H]2CC[C@@H]1O`, the compound was classed as inactive. Under `S=C(S)O[C@@H]1C[C@@H]2C[C@H]1[C@@H]1CCC[C@H]21` stands “inactive”. Under `COc1c2c(nc3ccccc13)O[C@@H]([C@@](C)(O)CO)C2` stands “inactive”; under `C[C@@H]1C[C@@H]2[C@H]3CCC4=CC(=O)C=C[C@]4(C)[C@]3(Cl)[C@@H](O)C[C@@]2(C)[C@@]1(O)C(=O)CO`, “inactive”. Regarding `CC[C@H](C)N(C)C(=O)c1cc2ccccc2c(-c2ccccc2Cl)n1`, the compound was classed as inactive.

As to `Nc1ncnc2c1nc(Br)n2[C@@H]1O[C@H]2COP(=O)(O)O[C@@H]2[C@H]1O`, the outcome was inactive.

In the case of `C[C@@H](Cc1ccccc1)Nc1ncnc2c1ncn2[C@@H]1O[C@@H](CO)[C@H](O)[C@@H]1O`, the compound was called inactive.

Regarding `CCCN1CCC[C@H](c2cccc(C#N)c2)C1`, the call was inactive. Under `Nc1ncnc2c1c(-c1ccc(Oc3ccccc3)cc1)cn2C1CCCC1` stands “inactive”; under `C=CCN1CCc2c(cc(O)c(O)c2Cl)[C@H](c2ccccc2)C1`, “inactive”.

On to `CC(C)(C(=O)O)c1ccc([C@@H](O)CCCN2CCC(C(O)(c3ccccc3)c3ccccc3)CC2)cc1`, for which the compound was called inactive. As to `CCN(Cc1ccncc1)C(=O)[C@@H](CO)c1ccccc1`, the call was inactive. `CN1[C@@H]2CC[C@H]1CC(NC(=O)c1nn(C)c3ccccc13)C2` (stereo not given in full): the call was inactive. With `C[C@@](N)(C(=O)O)c1ccc(C(=O)O)cc1` the entry was “inactive”. Consider `O=C(O)[C@@H]1CCCN[C@H]1C(=O)O`, for which the outcome was inactive. With `O=[N+]([O-])c1ccc(O[C@H]2O[C@@H](CO)[C@@H](O)[C@@H](O)[C@@H]2F)c([N+](=O)[O-])c1`, the compound was called inactive. With `Oc1ccc(/C=C\c2cc(O)cc(O)c2)cc1` the entry was “inactive”; with `NC[C@H](O)C1CCCCCCC1`, “inactive”; with `c1ccc([C@@H]2CN3CCSC3=N2)cc1`, “inactive”. For the compound `Nc1ncnc2c1ncn2[C@@H]1O[C@@H](C(=O)NC2CC2)[C@H](O)[C@@H]1O`, the result was inactive. With `Cc1ccccc1/C=C\C1=NCCN1`, the result was inactive. In the case of `C[C@@H](Cc1ccc2c(c1)OC(C(=O)O)(C(=O)O)O2)NC[C@H](O)c1cccc(Cl)c1`, the outcome was inactive. Under `CC(C)C[C@H](NC(=O)[C@@H]1O[C@H]1C(=O)O)C(=O)NCCCCN=C(N)N` stands “inactive”; under `NCCCCCCNS(=O)(=O)c1cccc2c(Cl)cccc12`, “inactive”; under `O=C(O)/C=C\[C@H](O)c1ccc(Cl)cc1`, “inactive”. Turning to `CCN1C[C@]2(C)CC[C@@H](O)[C@]34[C@@H]5CC6[C@@H](OC)C[C@@](O)([C@H]5[C@@H]6O)[C@@H](C[C@@H]23)[C@H]14`, the outcome was inactive. Take `CCCN1CCc2cccc3c2[C@@H]1Cc1ccc(O)c(O)c1-3`: the outcome was inactive.
